Source: PubChem BioAssay (The Scripps Research Institute Molecular Screening Center)
Rows were chosen to be rich in hits. Some 0.84% of all compounds tested hit in one or more screens of this group.
SRC3 inh: inhibits human SRC3 coactivator; Q9Y6Q9; HEK293 GAL4-SRC3 luciferase reporter, luminescence; inhibition, % at 3.6 µM; 360,000 compounds, 0.17% hits; AID 588352;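 active = inhibition above a per-campaign cutoff, the mean of all compounds plus 3 SD, cut at about 60% in these data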;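 note: higher means less SRC3-driven luciferase light from the GAL4 reporter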
SRC1 inh: human NCOA1 inhibition; 360,000 compounds, 0.12% hits; Q15788; inhibition, % at 3.6 µM; HEK293 GAL4-SRC1 luciferase reporter, luminescence;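 active = inhibition above the campaign mean plus 3 SD, with each screening campaign given its own cutoff, cut at about 60% in these data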
NR5A2 inv ag: inverse agonists of human LRH-1 (NR5A2) | O00482 | HEK293T StAR-luciferase reporter, LRH-1 transfected, 24 h | inhibition, % at 3.6 µM | 360,000 compounds, 0.13% hits;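 active = inhibition above the mean inhibition of all tested compounds plus 3 SD, cut at about 73% in these data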
SRC2 inh: inhibits human steroid receptor coactivator 2 | HEK293 GAL4-SRC2 luciferase reporter, luminescence | Q15596 | 370,000 compounds, 0.17% hits | inhibition, % at 9 µM;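 active = inhibition above the mean inhibition of all tested compounds plus 3 SD, set per campaign, cut at about 52% in these data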
COUP-TFII inh: NR2F2 (human) inhibition, primary screen; P24468; inhibition, % at 8.6 µM; HEK293T NGFI-A luciferase reporter, luminescence; 370,000 compounds, 0.7% hits;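 active = inhibition above a per-plate cutoff, mean inhibition of test wells between control levels plus 3 SD, cut at about 38% in these data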;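 note: cells cotransfected with COUP-TFII expression vector driving the NGFI-A reporter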
Gal4-VP16 ctr: counter-screen for COUP-TFII antagonists: inhibitors of VP16. inhibition, % at 8.5 µM. AID 687007. shares compounds with COUP-TFII inh. 2,500 compounds, 25% hits. HEK293 Gal4-VP16 luciferase reporter, luminescence; in the data active = inhibition above about 13%
COUP-TFII conf: confirmation of human COUP-TFII (NR2F2) inhibitors | 2,500 compounds, 45% hits | AID 687008 | HEK293 NGFI-A luciferase reporter, luminescence | inhibition, % at 8.5 µM | shares compounds with COUP-TFII inh;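 active = mean inhibition over three repeats above a set limit taken from the earlier primary screen, cut at about 38% in these data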
Numbers stand for hits; n = inactive; x = no result shown.

SMILES	SRC3 inh	SRC1 inh	NR5A2 inv ag	SRC2 inh	COUP-TFII inh	Gal4-VP16 ctr	COUP-TFII conf
CC=C(CC)C1(CCC)C(=O)NC(=S)NC1=O	n	n	n	n	n	x	x
CC(=O)C1CCC2C3C(N4CC4)CC4=CC(=O)CCC4(C)C3CCC12C (stereo unspecified)	n	n	n	n	n	x	x
O=[N+]([O-])c1ccccc1-c1cc(-c2ccccc2)cc(-c2ccccc2)[n+]1Cc1ccccc1Cl	x	x	x	n	56	14	44
CC(=O)OC1CC(OC2C(O)CC(OC3C(O)CC(OC4CCC5(C)C(CCC6C5CCC5(C)C(C7=CC(=O)OC7)CCC65O)C4)OC3C)OC2C)OC(C)C1OC1OC(CO)C(O)C(O)C1O (stereo unspecified)	89	92	99	60	77	56	78
COc1cccc(NP2(=O)OCC(C)([N+](=O)[O-])CO2)c1 (stereo unspecified)	n	n	n	n	n	x	x
CCOc1cccc(CNCCc2c(C)[nH]c3ccc(OC(F)(F)F)cc23)c1O	n	n	n	n	51	n	41
CCC(C)C1NC(=O)C(NC(=O)C(CC(C)C)N(C)C(=O)C2CCCN2C(=O)C(C)O)C(C)OC(=O)C(Cc2ccc(OC)cc2)N(C)C(=O)C2CCCN2C(=O)C(CC(C)C)NC(=O)[C@H](C)C(=O)[C@H](C(C)C)OC(=O)CC1O (stereo partly specified)	94	95	97	78	91	21	88
COC1=CC=C2[C@H]3Cc4ccc(OC)c5c4[C@@]2(CCN3C)[C@H]1O5	n	n	n	n	n	x	x
CC(=O)N1N=C(c2cccnc2)OC1c1ccccc1Cl (stereo unspecified)	n	n	n	n	n	x	x
COC(=O)[C@@H]1N=C(c2ccc(OC)cc2)O[C@]12C(=O)N(Cc1ccc(OC)cc1)c1ccccc12	x	x	n	n	n	x	x
CC(=O)OC1C(=O)OCC23CCC4(C)OC4C2OC2CC(OC(=O)C=CC=CC(=O)OCCC1C)C3(C)C21CO1 (stereo unspecified)	93	96	98	72	89	n	86
C[C@@H]1O[C@@H](O[C@H]2C[C@@H](O)[C@]3(CO)[C@H]4[C@H](O)C[C@]5(C)[C@@H](C6COC(=O)C6)CC[C@]5(O)[C@@H]4CC[C@]3(O)C2)[C@H](O)[C@H](O)[C@H]1O (stereo partly specified)	n	69	99	n	68	21	59
CC1OC(OC2CC(O)C3(CO)C4C(O)CC5(C)C(C6=CC(=O)OC6)CCC5(O)C4CCC3(O)C2)C(O)C(O)C1O (stereo unspecified)	92	90	103	73	84	53	80
